{"source": "PubChem BioAssay AID463173", "about": "(ICCB-Longwood Screening Facility, Harvard Medical School, 2010)", "note": "The whole screen tested about 52,000 compounds, of which about 4,300 (8.3%) were called active. No stated cut-off is given here; in the data, active means survival mostly below about 52% (no sharp cut-off); inactive means mostly above about 56%. Many of the other results were omitted from the sample, so actives are more common in it than they were."}
{"tested_on": "DeltatarO mutant", "assay": "growth inhibition of S. aureus wild type versus tarO mutant, primary screen, teichoic acid synthesis inhibitors, RN4220, OD600 (AID 463173)", "settings": "OD600, 18 h, hits give low values, screened at 18.75 µg/mL (by protocol)"}
{"molecule": "O=C(CSc1nc2c([nH]c3ccccc32)c(=O)n1-c1ccc(F)cc1)NC1CCCCC1", "survival": "83% (inactive)"}
{"molecule": "O=S(=O)(c1ccc(-c2cnc(C3CC3)o2)cc1)N1CCN(c2ccccc2F)CC1", "survival": "87% (inactive)"}
{"molecule": "COc1ccc(CCNC(=O)CCCn2c(=O)c3cccn3c3ccc(F)cc32)cc1OC", "survival": "43% (active)"}
{"molecule": "O=C(Nc1c(-c2ccc(F)cc2)nc2ccccn12)c1ccccc1F", "survival": "139% (inactive)"}
{"molecule": "COc1ccc(N(C)C(=O)c2cc3c(s2)-c2ccccc2OC3)cc1", "survival": "-2% (active)"}
{"molecule": "COc1cccc(N2CC(NC(=O)C3CCCC3)CC2=O)c1", "note": "(centres undefined)", "survival": "46% (active)"}
{"molecule": "CCn1c(C(=O)NCc2cccc(Br)c2)cc2oc3ccccc3c21", "survival": "50% (inactive)"}
{"molecule": "Cc1cc(-c2ccc(C)c(S(=O)(=O)N(Cc3cccs3)C(C)C)c2)on1", "survival": "65% (inactive)"}
{"molecule": "COc1ccc(OC)c(CNC(=O)CN2N=C(c3ccc(Cl)cc3)CCC2=O)c1", "survival": "96% (inactive)"}
{"molecule": "CCOC(=O)c1c(NC(=O)CSc2cn(CCNC(=O)c3ccc(OCC)cc3)c3ccccc23)sc2c1CCCC2", "survival": "93% (inactive)"}
{"molecule": "COc1ccc(CC(=O)NCc2ccc3c(c2)CCN3C(=O)c2ccc(Cl)cc2)cc1OC", "survival": "86% (inactive)"}
{"molecule": "COc1cc(NC(=O)C(Cc2ccccc2)NS(=O)(=O)c2cccs2)cc(OC)c1", "note": "(centres undefined)", "survival": "102% (inactive)"}
{"molecule": "Cn1nc(C(=O)N2CCN(c3ccccc3F)CC2)c2c1-c1ccccc1SC2", "survival": "32% (active)"}
{"molecule": "Cc1ccc(NC(=O)C(CC(C)C)N2Cc3ccccc3C2=O)cc1F", "note": "(centres undefined)", "survival": "-5% (active)"}
{"molecule": "Cc1ccc(C)c(NC(=O)CN2C(=O)COc3ccc(Cl)cc32)c1", "survival": "69% (inactive)"}
{"molecule": "CN(C)c1ccc(/C=C/c2noc(-c3ccccc3O)n2)cc1", "survival": "86% (inactive)"}
{"molecule": "Cc1ccc(C)c(NC(=O)C2CCN(S(=O)(=O)c3c(C)noc3/C=C/c3cccs3)CC2)c1", "survival": "63% (inactive)"}
{"molecule": "NC(=O)CSc1nnc(Cn2cnc3ccccc32)o1", "survival": "79% (inactive)"}
{"molecule": "Cc1ccc(OCC(=O)Nc2ccc(S(=O)(=O)Nc3cc(C)on3)cc2)c(Br)c1", "survival": "56% (inactive)"}
{"molecule": "CCC1Oc2ccc(C)cc2N(CC(=O)NCCc2ccccc2)C1=O", "note": "(centres undefined)", "survival": "80% (inactive)"}
{"molecule": "O=C(Nc1ccc(NC(=O)C2CC2)nc1)c1cccc(F)c1", "survival": "77% (inactive)"}
{"molecule": "COc1ccc(C(=O)NCC(c2ccco2)S(=O)(=O)c2ccccc2)cc1", "note": "(centres undefined)", "survival": "-4% (active)"}
{"molecule": "CCc1ccc(-n2nc(CO)c(C(=O)NC(C)c3ccc(Cl)cc3)n2)cc1", "note": "(centres undefined)", "survival": "58% (inactive)"}
{"molecule": "CCN1C2OC(C3OC4C(O3)N(CC)S(=O)(=O)N4CC)OC2N(CC)S1(=O)=O", "note": "(centres undefined)", "survival": "73% (inactive)"}
{"molecule": "Cc1ccc(OCC(=O)Nc2cccc(-c3nc4ccccc4s3)c2)cc1", "survival": "47% (active)"}
{"molecule": "CCOC(=O)c1c(S(=O)(=O)N2CCCC(C(=O)N(C)Cc3ccccc3)C2)c(C)n(C)c1C", "note": "(centres undefined)", "survival": "92% (inactive)"}
{"molecule": "O=C(CSc1nc(-c2cccc(Cl)c2)nc2cc(=O)[nH]n12)Nc1ccccc1", "survival": "71% (inactive)"}
{"molecule": "COCC(=O)Oc1c(Sc2ccc(C)cc2)c(C)nn1C(C)(C)C", "survival": "78% (inactive)"}
{"molecule": "Cn1c(SCC(=O)N2CCCc3ccccc32)nnc1-c1ccccc1N", "survival": "92% (inactive)"}
{"molecule": "CCn1c(=O)cc(OCC(=O)N(C)c2ccc(OC)cc2)c2ccccc21", "survival": "72% (inactive)"}
{"molecule": "COc1ccc(-c2noc(-c3cccnc3NCc3ccco3)n2)cc1", "survival": "98% (inactive)"}
{"molecule": "CC(=O)N1CCC(N(Cc2ccc(C)o2)C(=O)Nc2ccc(C)cc2)CC1", "survival": "96% (inactive)"}
{"molecule": "O=C(NCc1ccc2c(c1)CCN2C(=O)c1ccc(F)cc1)c1c(F)cccc1F", "survival": "85% (inactive)"}
{"molecule": "Cc1ccc(CC(=O)N(Cc2nc(-c3ccc(C)cc3)no2)C(C)C)cc1", "survival": "-4% (active)"}
{"molecule": "COc1ccc(N2CCN(CCCNC(=O)c3sc4ncccc4c3-n3cccc3)CC2)cc1", "survival": "101% (inactive)"}
{"molecule": "COc1ccc(Cn2nnnc2C(C(C)C)N2CCc3ccccc32)cc1", "note": "(centres undefined)", "survival": "82% (inactive)"}
{"molecule": "CCN(C(=O)CCc1nc(-c2ccc(C)cc2)no1)c1cccc(C(F)(F)F)c1", "survival": "-5% (active)"}
{"molecule": "O=C(Nc1cc(F)ccc1F)C1COc2ccccc2C1", "note": "(centres undefined)", "survival": "69% (inactive)"}
{"molecule": "COc1ccc(-n2c(/C=C/c3cccc4ccccc34)nc3ccccc3c2=O)cc1Cl", "survival": "78% (inactive)"}
{"molecule": "CC(C)c1nc2ccc(C(=O)NCc3ccc(F)cc3)cc2o1", "survival": "78% (inactive)"}
{"molecule": "COc1ccc(CCNC(=O)c2cnn(-c3cccc(C)c3)c2C2CCN(C(=O)OC(C)(C)C)CC2)cc1OC", "survival": "67% (inactive)"}
{"molecule": "CCCCN(CC)CCCNC(=O)c1cc2c(=O)[nH]c3ccccc3c2s1", "survival": "151% (inactive)"}
{"molecule": "O=C(NCc1ccc2c(c1)CCN2C(=O)c1ccc(Cl)cc1)c1cccc(F)c1", "survival": "61% (inactive)"}
{"molecule": "COc1ccccc1CNC(=O)c1c2c(nc3ccccc13)C(=O)N(C1CCCCC1)C2", "survival": "99% (inactive)"}
{"molecule": "O=C(Nc1ccc(N2CCC(c3ccccc3)C2)c(C(=O)O)c1)c1ccc(Cl)cc1", "note": "(centres undefined)", "survival": "60% (inactive)"}
{"molecule": "CCCCOc1ccc(C(=O)NCCc2csc(-c3ccc(OC)cc3)n2)cc1", "survival": "108% (inactive)"}
{"molecule": "CCC1CCCCN1CC(=O)Nc1cc(C)c2c(=O)oc3ccccc3c2n1", "note": "(centres undefined)", "survival": "98% (inactive)"}
{"molecule": "CCCCCSc1nnc2c(n1)OC(CC)Nc1ccc(Br)cc1-2", "note": "(centres undefined)", "survival": "63% (inactive)"}
{"molecule": "CCN(CC)S(=O)(=O)c1ccc2nc(NC(=O)c3ccccc3OC)sc2c1", "survival": "89% (inactive)"}
{"molecule": "CCN(CC)S(=O)(=O)c1ccc(OC)c(-n2cnnn2)c1", "survival": "65% (inactive)"}
{"molecule": "COc1cccc(C(=O)Nc2ccc(-c3nc4ccccc4s3)cc2Cl)c1", "survival": "72% (inactive)"}
{"molecule": "COc1cc(O)ccc1-c1nc2ccc(Br)cn2c1Nc1ccccc1C", "survival": "46% (active)"}
{"molecule": "COc1ccc(CNc2nc(-c3ccccc3)nn2C(=O)c2ccccc2OC)cc1", "survival": "102% (inactive)"}
{"molecule": "Cc1nc2nc(CNC(=O)c3cccc(F)c3)nn2c(C)c1CCC(=O)Nc1cccc(Cl)c1", "survival": "110% (inactive)"}
{"molecule": "Cc1ccccc1OCc1ccc(-c2nc(C#N)c(N3CCC(C(N)=O)CC3)o2)o1", "survival": "38% (active)"}
{"molecule": "COc1ccc(OC)c(NC(=O)CSC2=Nc3ccccc3C3=NC(CC(=O)NCc4ccc5c(c4)OCO5)C(=O)N23)c1", "note": "(centres undefined)", "survival": "80% (inactive)"}
{"molecule": "CCC(C)S(=O)(=O)c1oc(-c2cccs2)nc1S(=O)(=O)c1ccccc1", "note": "(centres undefined)", "survival": "53% (inactive)"}
{"molecule": "COCCNC(=O)CSc1nc(-c2ccc(F)cc2)[nH]c1-c1ccc(Cl)cc1", "survival": "71% (inactive)"}
{"molecule": "Cc1ccc(NC(=O)c2ccc(N(Cc3ccccc3)S(C)(=O)=O)cc2)cc1", "survival": "64% (inactive)"}
{"molecule": "Cc1ccc(OCCn2c(CNc3cccc(C)c3)nc3ccccc32)cc1", "survival": "-3% (active)"}
{"molecule": "CCCc1nn2c(=O)cc(COC(=O)c3ccc(NC(=O)COc4ccc(F)cc4)cc3)nc2s1", "survival": "37% (active)"}
{"molecule": "Cc1cc2ccccc2n1-c1ccc(C(=O)N2CCC(C(=O)NCc3ccc(Cl)cc3)CC2)s1", "survival": "67% (inactive)"}
{"molecule": "COC(=O)c1c(C)sc(-c2c(-c3cccc(OC)c3)[nH]c3c2c(=O)[nH]c(=O)n3C)c1O", "survival": "43% (active)"}
{"molecule": "COc1ccc(C2=C(C)C(=O)N(Cc3ccc(C(=O)NC(C)c4ccccc4)cc3)S2(=O)=O)cc1", "note": "(centres undefined)", "survival": "91% (inactive)"}
{"molecule": "COc1cccc(/C=C/C(=O)Nc2ccc3nc(N4CCN(C)CC4)cc(C)c3c2)c1OC", "survival": "79% (inactive)"}
{"molecule": "O=C(Nc1ccc(Cl)cc1Cl)c1cc(S(=O)(=O)N2CCN(c3ccccc3F)CC2)ccc1F", "survival": "102% (inactive)"}
{"molecule": "CCNc1cc(N2CCN(C3CCCCC3)CC2)c2noc3c2c1C(=O)c1ccccc1-3", "survival": "73% (inactive)"}
{"molecule": "Cc1cccc(NC(=O)C2CCCN(S(=O)(=O)c3cccc4nonc34)C2)c1C", "note": "(centres undefined)", "survival": "119% (inactive)"}
{"molecule": "Cc1ccc(Cn2c(C)c(CNCc3ccc(OC(C)C)cc3)c(C(=O)O)c2C)cc1", "survival": "121% (inactive)"}
{"molecule": "CNC(=O)c1ccc(CN2CCc3ccccc3C2)cc1", "survival": "100% (inactive)"}
{"molecule": "Cc1ccc(C)c(NC(=O)CC2NCCNC2=O)c1", "note": "(centres undefined)", "survival": "79% (inactive)"}
{"molecule": "COc1ccccc1OCCSc1nc(-c2ccc(C(C)(C)C)cc2)nc2cc(=O)[nH]n12", "survival": "49% (inactive)"}
{"molecule": "CCc1ccc(S(=O)(=O)Nc2ccc3c(c2)sc(=O)n3C)cc1", "survival": "91% (inactive)"}
{"molecule": "CN(C)c1ccc(C(CNS(=O)(=O)c2ccc(F)cc2)N2CCCC2)cc1", "note": "(centres undefined)", "survival": "106% (inactive)"}
{"molecule": "CCOc1ccccc1NC(=O)C1=C(C)Nc2ncnn2C1c1cccs1", "note": "(centres undefined)", "survival": "37% (active)"}
{"molecule": "Cc1ccc(C)c(Cn2c(=O)n(-c3ccc(F)cc3)c(=O)c3sc4ccccc4c32)c1", "survival": "95% (inactive)"}
{"molecule": "c1ccc(-c2nc(-c3cccnc3)no2)cc1", "survival": "98% (inactive)"}
{"molecule": "COc1ccccc1CNC(=O)C(NS(=O)(=O)c1ccc2c(c1)CCN2C(C)=O)C(C)C", "note": "(centres undefined)", "survival": "79% (inactive)"}
{"molecule": "CCc1ccccc1NC(=O)CSc1nnc(-c2nonc2NC(C)=O)n1C", "survival": "52% (inactive)"}
{"molecule": "CCOc1ccccc1N(C)C(=O)NCc1noc2ccccc12", "survival": "108% (inactive)"}
{"molecule": "CCOc1ccc(NC(=O)Cn2c(CCC(=O)O)ccc2-c2ccc(C)cc2)cc1", "survival": "65% (inactive)"}
{"molecule": "Cc1ccc(CNc2nccn(-c3cc(C)cc(C)c3)c2=O)cc1", "survival": "95% (inactive)"}
{"molecule": "CC(NCc1ccc(F)cc1)C(=O)NC1CCCCC1", "note": "(centres undefined)", "survival": "79% (inactive)"}
{"molecule": "CCN(CC)S(=O)(=O)c1cc(-c2ccc(=O)n(C(C)C(=O)Nc3cccc(C#N)c3)n2)ccc1C", "note": "(centres undefined)", "survival": "56% (inactive)"}
